The results in this text go back to publication PMC7862700, “An all-to-all approach to the identification of sequence-specific readers for epigenetic DNA modifications on cytosine”.

Assay in all cases: DAPPL (digital affinity profiling via proximity ligation, sequencing); 10 mM Tris-HCl pH 7.5, 50 mM NaCl, 1 mM DTT, 4% glycerol, room temperature, 30 min; GST-TFs on glutathione beads, 16-mer random dsDNA library, 0.1% formaldehyde crosslink after washing; high values mean tight binding
Settings in all cases: protein: recombinant; tags: N-terminal GST; dsDNA, one strand shown

One assay addresses T1, FLI1 (Homo sapiens, UniProt Q01543 1-452).
T1 sequence: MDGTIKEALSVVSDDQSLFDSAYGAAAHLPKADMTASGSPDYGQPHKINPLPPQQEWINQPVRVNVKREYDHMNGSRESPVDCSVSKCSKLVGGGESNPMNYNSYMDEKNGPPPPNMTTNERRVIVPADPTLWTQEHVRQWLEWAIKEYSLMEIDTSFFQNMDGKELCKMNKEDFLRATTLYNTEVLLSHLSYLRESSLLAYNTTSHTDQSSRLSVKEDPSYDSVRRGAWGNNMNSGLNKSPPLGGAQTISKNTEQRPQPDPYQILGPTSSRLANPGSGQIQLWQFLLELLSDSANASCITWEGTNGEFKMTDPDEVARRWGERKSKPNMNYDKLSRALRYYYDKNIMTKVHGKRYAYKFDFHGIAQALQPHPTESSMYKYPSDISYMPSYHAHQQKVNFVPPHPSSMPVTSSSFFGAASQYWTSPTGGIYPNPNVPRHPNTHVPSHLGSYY
In outline:
(§1)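 Binding signal is defined as a hexamer's read frequency for one factor over its frequency for the tag-only sample. To obtain reads, GST-fused human transcription factors were expressed in yeast, captured on glutathione beads, barcoded with DNA and pooled with that sample. Pools met 200 nmole of a 16-mer random double-stranded DNA library in Tris/NaCl/DTT/glycerol buffer for 30 min at room temperature before washing, 0.1% formaldehyde crosslinking, proximity ligation (BsaI/T4 ligase, 1 h, 37 °C), PCR and Illumina NextSeq500 sequencing.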

Another assay addresses T2, ELK1 (Homo sapiens, UniProt P19419 1-428).
T2 sequence: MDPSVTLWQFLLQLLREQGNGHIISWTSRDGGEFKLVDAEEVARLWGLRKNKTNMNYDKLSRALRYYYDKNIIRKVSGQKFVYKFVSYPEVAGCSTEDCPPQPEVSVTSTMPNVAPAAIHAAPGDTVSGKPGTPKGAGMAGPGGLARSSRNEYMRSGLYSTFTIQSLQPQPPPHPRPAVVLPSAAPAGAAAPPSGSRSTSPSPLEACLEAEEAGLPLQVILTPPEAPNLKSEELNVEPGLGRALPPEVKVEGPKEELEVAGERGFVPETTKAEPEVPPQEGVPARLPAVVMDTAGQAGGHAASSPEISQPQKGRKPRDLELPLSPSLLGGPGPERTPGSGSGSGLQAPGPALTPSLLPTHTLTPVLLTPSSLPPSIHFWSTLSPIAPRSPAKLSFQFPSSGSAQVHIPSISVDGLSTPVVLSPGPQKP
Summed up: as §1

The target in the next assay is T3, GABPA (Homo sapiens, UniProt Q06546 1-454).
T3 sequence: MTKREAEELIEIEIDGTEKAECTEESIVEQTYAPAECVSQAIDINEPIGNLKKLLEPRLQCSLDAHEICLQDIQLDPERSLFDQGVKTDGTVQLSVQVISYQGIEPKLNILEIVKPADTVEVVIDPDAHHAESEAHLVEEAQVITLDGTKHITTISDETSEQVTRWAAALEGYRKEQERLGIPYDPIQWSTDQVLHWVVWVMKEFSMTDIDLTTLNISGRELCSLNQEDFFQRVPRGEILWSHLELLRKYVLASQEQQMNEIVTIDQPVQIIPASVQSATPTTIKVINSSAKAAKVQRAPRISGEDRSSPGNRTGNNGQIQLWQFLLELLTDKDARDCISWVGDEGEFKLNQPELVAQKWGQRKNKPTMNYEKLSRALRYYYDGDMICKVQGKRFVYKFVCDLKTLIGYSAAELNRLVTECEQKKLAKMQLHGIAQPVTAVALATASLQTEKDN
Summed up: as §1

The target of another assay is T4, ERG (Homo sapiens, UniProt P11308 1-479).
T4 sequence: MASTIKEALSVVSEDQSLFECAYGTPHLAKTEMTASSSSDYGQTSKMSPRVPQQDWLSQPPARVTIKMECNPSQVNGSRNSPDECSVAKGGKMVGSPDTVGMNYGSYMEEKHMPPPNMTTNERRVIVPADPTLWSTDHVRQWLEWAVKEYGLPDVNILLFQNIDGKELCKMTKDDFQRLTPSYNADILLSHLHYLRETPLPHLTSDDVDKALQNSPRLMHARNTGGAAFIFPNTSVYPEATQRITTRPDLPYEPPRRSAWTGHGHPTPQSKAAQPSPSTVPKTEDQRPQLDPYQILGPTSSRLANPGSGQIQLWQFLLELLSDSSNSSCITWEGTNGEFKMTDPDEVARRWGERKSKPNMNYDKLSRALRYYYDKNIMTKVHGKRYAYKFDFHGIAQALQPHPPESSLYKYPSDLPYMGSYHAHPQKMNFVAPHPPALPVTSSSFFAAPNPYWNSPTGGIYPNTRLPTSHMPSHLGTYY
Summed up:
as §1

A further assay concerns the target ELF1 (Homo sapiens, UniProt P32519 1-619). Summed up: as §1
For a further assay, the target named is T5, EHF (Homo sapiens, UniProt Q9NZC4 1-300).
T5 sequence: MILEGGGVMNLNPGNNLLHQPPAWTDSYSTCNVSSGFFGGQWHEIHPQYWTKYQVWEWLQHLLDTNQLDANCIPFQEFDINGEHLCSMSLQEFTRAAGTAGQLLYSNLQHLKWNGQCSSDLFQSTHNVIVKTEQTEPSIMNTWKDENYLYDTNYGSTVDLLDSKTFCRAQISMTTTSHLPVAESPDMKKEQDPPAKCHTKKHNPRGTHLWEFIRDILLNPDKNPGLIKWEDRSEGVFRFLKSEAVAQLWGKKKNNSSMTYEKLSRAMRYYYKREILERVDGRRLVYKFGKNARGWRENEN
Summed up:
as §1

A further assay addresses SPI1 (Homo sapiens, UniProt P17947 1-270). Summed up: as §1
The target of another assay is SPIB (Homo sapiens, UniProt Q01892 1-262). In outline:
as §1

In another assay the target is T6, ELK3 (Homo sapiens, UniProt P41970 1-407).
T6 sequence: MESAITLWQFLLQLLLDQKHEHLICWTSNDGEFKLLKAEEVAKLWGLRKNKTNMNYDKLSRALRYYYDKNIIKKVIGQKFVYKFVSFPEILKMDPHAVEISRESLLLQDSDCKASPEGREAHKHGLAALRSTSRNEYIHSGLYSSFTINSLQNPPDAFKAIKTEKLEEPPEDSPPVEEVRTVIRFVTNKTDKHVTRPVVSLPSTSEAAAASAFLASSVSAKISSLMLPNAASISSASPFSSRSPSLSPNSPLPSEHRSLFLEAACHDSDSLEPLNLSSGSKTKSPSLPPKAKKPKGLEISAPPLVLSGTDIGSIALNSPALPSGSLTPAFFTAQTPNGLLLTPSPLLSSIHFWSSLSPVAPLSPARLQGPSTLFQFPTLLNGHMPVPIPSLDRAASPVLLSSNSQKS
Summed up: as §1

A further assay addresses T7, FEV (Homo sapiens, UniProt Q99581 1-238).
T7 sequence: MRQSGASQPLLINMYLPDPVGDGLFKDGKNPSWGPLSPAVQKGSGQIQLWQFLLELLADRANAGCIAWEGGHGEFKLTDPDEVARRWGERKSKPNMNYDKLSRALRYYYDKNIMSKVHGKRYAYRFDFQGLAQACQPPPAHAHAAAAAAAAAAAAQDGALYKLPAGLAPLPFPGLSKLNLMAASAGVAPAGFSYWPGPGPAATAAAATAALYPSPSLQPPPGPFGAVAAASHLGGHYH
Summed up: as §1

For the next assay, the target named is ETV5 (Homo sapiens, UniProt P41161 1-510). Summed up:
as §1

The target in a further assay is T8, SPIC (Homo sapiens, UniProt Q8N5J4 1-248).
T8 sequence: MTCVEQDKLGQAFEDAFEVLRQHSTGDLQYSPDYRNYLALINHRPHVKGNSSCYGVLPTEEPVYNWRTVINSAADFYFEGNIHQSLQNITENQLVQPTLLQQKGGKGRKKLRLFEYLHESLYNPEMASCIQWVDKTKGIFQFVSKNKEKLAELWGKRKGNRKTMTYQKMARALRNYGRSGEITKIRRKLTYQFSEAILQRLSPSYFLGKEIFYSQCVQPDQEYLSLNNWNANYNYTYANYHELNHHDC
Summed up: as §1

The target of another assay is ELF4 (Homo sapiens, UniProt Q99607 1-663). In outline: as §1
Sequence of ELF4 (Q99607 whole entry): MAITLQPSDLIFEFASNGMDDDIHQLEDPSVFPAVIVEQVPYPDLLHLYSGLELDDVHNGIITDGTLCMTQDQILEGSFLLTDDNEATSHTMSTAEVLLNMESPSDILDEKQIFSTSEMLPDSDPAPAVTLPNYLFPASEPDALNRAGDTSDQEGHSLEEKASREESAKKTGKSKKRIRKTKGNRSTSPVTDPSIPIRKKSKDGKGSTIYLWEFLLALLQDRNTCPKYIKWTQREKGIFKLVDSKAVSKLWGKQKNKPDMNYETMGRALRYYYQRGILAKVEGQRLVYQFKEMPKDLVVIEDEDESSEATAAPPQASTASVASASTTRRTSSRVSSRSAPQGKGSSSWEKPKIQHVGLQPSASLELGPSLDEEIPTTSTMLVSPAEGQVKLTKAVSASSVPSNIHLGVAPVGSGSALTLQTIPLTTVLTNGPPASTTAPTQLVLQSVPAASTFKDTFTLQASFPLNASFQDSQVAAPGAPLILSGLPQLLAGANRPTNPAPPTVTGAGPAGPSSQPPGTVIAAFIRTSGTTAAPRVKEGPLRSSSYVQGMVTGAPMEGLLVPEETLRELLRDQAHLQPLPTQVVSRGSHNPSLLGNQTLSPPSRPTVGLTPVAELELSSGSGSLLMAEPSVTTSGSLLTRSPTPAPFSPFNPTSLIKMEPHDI
The next assay addresses T9, ELK4 (Homo sapiens, UniProt P28324-2 1-405).
T9 sequence: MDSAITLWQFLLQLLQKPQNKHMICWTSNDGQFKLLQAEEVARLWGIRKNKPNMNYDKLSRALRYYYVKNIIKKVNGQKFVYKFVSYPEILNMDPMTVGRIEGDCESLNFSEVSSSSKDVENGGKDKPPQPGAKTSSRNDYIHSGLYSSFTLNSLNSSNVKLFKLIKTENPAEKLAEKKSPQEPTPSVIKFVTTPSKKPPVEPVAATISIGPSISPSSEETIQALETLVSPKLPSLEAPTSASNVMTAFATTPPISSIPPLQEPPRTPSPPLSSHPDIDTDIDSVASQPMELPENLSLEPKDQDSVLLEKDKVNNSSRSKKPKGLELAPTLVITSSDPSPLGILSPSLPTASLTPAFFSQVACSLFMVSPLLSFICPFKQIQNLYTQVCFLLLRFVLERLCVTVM
Summed up: as §1

In another assay the target is T10, ETV2 (Homo sapiens, UniProt O00321 1-342).
T10 sequence: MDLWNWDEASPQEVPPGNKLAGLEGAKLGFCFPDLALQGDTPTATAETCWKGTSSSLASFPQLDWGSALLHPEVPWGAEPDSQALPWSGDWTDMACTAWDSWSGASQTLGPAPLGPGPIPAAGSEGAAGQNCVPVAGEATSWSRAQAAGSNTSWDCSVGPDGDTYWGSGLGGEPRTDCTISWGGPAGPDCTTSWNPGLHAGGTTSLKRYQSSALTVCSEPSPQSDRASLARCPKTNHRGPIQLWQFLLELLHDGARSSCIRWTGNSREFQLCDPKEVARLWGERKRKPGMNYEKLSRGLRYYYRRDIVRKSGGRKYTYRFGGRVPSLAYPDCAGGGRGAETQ
In outline: as §1

In another assay the target is T11, ELF3 (Homo sapiens, UniProt P78545 1-371).
T11 sequence: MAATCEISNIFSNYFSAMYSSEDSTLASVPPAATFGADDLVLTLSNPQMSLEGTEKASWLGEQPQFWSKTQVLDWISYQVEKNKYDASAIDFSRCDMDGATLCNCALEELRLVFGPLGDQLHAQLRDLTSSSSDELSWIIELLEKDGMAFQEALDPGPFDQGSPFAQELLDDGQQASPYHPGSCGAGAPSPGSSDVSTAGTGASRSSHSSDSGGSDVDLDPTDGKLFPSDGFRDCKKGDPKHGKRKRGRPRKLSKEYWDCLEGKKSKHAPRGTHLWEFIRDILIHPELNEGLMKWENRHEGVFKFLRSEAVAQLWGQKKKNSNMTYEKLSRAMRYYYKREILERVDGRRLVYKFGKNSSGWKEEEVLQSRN
Summed up:
as §1

The target in the next assay is ETV1 (Homo sapiens, UniProt P50549 1-477). In outline: as §1
Sequence of ETV1 (P50549 whole entry): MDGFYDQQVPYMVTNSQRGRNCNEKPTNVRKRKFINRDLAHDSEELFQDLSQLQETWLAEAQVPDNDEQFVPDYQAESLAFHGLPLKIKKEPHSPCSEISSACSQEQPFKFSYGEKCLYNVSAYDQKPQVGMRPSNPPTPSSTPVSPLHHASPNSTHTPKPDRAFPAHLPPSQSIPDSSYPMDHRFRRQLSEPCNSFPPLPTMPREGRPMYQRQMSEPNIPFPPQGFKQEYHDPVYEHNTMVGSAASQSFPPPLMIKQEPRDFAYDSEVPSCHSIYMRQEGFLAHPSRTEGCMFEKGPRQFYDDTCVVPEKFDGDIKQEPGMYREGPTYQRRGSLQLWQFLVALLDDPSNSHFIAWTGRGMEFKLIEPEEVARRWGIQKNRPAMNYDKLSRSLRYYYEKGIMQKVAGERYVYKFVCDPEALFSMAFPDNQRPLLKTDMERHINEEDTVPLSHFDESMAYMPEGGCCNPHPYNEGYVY

Sequence of ELF1 (P32519 whole entry): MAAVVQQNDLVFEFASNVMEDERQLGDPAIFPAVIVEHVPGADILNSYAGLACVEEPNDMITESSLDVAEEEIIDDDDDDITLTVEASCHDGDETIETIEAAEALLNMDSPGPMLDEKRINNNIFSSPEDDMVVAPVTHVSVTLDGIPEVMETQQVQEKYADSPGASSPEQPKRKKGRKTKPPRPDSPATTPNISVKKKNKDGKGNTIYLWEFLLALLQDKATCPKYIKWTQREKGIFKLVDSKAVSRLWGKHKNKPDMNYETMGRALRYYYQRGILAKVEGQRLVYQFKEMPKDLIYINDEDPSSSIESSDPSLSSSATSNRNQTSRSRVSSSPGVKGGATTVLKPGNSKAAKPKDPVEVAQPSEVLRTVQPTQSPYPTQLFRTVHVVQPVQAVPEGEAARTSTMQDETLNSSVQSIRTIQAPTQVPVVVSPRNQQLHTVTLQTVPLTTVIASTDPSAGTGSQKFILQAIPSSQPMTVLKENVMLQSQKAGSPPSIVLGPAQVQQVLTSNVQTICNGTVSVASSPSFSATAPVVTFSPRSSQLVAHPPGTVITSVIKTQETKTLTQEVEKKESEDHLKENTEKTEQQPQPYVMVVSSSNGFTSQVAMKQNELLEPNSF
Sequence of SPIB (Q01892 whole entry): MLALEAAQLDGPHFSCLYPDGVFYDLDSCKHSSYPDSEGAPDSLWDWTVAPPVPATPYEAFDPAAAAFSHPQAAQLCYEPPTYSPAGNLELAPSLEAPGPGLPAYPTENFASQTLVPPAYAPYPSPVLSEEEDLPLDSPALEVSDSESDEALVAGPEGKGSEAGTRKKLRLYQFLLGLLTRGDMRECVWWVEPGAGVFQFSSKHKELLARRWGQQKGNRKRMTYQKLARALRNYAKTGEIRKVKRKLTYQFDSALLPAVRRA
Sequence of ETV5 (P41161 whole entry): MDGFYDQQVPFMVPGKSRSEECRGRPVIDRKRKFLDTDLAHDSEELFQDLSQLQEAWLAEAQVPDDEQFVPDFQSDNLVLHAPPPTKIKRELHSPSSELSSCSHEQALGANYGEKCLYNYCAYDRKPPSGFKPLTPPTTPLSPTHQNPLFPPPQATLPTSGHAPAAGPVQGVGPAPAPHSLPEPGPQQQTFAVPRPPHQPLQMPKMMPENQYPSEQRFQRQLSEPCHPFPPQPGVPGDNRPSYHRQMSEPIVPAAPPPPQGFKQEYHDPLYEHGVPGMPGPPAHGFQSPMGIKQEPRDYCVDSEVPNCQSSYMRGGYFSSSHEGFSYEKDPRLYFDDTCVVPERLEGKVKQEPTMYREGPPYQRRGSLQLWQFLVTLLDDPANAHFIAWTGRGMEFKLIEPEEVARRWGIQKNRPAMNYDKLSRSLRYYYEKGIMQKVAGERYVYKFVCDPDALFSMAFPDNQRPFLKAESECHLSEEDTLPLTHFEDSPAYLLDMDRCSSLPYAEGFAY

Consider GTATAC, for which the binding signal with FLI1 was 1.28 fold enrichment (6-mer frequency, TF over GST control); with ELK1, 1.3 fold enrichment (6-mer frequency, TF over GST control); with GABPA it was 1.32 fold enrichment (6-mer frequency, TF over GST control); with ERG, 1.24 fold enrichment (6-mer frequency, TF over GST control); in the assay with ELF1 it was 1.18 fold enrichment (6-mer frequency, TF over GST control); with EHF it was 1.22 fold enrichment (6-mer frequency, TF over GST control). Also, the binding signal with SPI1 was 1.18 fold enrichment (6-mer frequency, TF over GST control); in the assay with SPIB, 1.27 fold enrichment (6-mer frequency, TF over GST control); in the assay with ELK3, 1.28 fold enrichment (6-mer frequency, TF over GST control); with FEV, 1.2 fold enrichment (6-mer frequency, TF over GST control); with ETV5, 1.24 fold enrichment (6-mer frequency, TF over GST control); with SPIC, 1.2 fold enrichment (6-mer frequency, TF over GST control). Further, the binding signal in the assay with ELF4 was 1.3 fold enrichment (6-mer frequency, TF over GST control); with ELK4, 1.29 fold enrichment (6-mer frequency, TF over GST control); with ETV2, 1.1 fold enrichment (6-mer frequency, TF over GST control); in the assay with ELF3 it was 1.18 fold enrichment (6-mer frequency, TF over GST control); with ETV1 it was 1.31 fold enrichment (6-mer frequency, TF over GST control).
